Experimental data from the supplement of paper PMC10849652.
Of roughly 7,900 targets only a part is listed; those with a hit were picked by preference. About 0.6% of all pairs of compound and target were hits.

Each target was assayed with CCCS(=O)(=O)Nc1ccc(F)c(C(=O)c2c[nH]c3ncc(-c4ccc(Cl)cc4)cc23)c1F [vemurafenib] (assay: log2 fold change, soluble protein after heating vs DMSO (PISA); higher = thermal stabilisation; K562 cells, 10 uM, 30 min; active = over 0.2 and 3.5 SD of the protein, either way, in both replicates (recomputed)).
Summary of the method: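 Thermal stability values are relative to control samples and come from duplicates. They are expressed as log2 fold changes. For measurement, K562 cells (2×10^6 cells/mL) received 10 μM compound for 30 min, and aliquots were heated for 3 min over 48°C-58°C, pooled, and extracted at 4°C in PBS with 0.5% NP-40. Soluble protein, the supernatant after 21,000xg for 90 min, was quantified by TMTpro 16plex LC-MS/MS with equalised channel sums.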

UniProt Q9Y2U8, sequence (Q9Y2U8 whole entry, looked up): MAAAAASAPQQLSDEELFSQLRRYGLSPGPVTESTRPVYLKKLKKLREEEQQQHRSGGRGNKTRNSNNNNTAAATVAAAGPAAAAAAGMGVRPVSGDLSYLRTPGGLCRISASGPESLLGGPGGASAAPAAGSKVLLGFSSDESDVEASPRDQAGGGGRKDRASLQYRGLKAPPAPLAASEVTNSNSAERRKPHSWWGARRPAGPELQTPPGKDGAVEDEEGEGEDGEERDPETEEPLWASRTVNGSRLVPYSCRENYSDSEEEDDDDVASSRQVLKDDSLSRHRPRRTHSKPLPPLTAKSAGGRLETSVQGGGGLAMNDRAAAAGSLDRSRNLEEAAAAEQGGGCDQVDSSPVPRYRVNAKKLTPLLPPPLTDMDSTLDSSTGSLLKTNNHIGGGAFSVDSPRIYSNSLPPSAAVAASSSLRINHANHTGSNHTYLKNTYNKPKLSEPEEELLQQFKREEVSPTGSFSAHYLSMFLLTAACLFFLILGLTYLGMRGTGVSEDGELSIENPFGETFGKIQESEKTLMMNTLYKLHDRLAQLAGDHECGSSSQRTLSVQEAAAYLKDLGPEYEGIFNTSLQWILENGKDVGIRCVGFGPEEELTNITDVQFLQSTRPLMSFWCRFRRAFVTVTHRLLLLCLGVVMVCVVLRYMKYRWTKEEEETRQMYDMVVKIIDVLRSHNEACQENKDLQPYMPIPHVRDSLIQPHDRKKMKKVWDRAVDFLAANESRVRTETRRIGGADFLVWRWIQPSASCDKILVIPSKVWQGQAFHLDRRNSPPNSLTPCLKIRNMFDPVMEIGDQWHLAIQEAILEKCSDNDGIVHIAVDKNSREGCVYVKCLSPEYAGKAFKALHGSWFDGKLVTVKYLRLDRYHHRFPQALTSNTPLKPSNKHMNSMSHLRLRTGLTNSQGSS
UniProt Q9UHB6, sequence (Q9UHB6 whole entry, looked up): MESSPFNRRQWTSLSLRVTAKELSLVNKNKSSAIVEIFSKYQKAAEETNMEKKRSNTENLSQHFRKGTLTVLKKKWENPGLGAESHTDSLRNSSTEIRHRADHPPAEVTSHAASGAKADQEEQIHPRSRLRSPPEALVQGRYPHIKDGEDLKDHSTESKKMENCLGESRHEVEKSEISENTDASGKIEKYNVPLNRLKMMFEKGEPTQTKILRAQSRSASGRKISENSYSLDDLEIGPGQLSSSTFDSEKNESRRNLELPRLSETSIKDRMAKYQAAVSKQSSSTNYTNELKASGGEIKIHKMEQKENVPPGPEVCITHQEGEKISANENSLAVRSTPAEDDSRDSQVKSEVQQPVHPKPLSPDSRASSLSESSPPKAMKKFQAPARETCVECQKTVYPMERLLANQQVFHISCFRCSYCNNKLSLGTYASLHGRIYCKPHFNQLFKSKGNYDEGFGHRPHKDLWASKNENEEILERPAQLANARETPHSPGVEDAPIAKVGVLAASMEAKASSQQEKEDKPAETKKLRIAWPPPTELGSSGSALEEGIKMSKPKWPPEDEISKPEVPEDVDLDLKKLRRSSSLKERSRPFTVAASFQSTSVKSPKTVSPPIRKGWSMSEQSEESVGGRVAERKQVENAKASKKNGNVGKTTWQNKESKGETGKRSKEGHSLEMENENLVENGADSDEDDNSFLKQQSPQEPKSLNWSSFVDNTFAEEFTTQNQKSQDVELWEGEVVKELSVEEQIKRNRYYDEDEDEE
UniProt Q9UBF1, sequence (Q9UBF1 whole entry, looked up): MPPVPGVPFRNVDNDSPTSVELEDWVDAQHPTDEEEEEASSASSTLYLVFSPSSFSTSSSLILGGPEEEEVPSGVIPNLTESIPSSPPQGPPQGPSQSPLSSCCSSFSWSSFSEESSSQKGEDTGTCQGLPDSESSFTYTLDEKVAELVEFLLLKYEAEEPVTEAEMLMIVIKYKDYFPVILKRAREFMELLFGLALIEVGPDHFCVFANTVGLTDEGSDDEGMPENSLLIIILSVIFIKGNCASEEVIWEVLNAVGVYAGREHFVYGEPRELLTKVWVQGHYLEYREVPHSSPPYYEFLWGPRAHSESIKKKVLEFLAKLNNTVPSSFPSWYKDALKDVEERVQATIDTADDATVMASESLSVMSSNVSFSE
UniProt Q9C0E8, sequence (Q9C0E8 whole entry, looked up): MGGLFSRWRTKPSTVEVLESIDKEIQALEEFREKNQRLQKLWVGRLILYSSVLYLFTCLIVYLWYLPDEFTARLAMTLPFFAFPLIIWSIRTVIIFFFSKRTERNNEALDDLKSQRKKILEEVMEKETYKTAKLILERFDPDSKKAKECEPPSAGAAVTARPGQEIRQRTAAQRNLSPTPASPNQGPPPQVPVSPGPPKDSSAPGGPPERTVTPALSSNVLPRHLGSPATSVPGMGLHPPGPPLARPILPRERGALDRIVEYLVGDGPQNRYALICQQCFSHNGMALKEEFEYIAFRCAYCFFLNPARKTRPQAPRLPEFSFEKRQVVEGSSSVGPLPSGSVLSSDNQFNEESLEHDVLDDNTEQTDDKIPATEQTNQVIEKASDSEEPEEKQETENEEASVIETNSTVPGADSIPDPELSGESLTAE
UniProt Q14739, sequence (Q14739 whole entry, looked up): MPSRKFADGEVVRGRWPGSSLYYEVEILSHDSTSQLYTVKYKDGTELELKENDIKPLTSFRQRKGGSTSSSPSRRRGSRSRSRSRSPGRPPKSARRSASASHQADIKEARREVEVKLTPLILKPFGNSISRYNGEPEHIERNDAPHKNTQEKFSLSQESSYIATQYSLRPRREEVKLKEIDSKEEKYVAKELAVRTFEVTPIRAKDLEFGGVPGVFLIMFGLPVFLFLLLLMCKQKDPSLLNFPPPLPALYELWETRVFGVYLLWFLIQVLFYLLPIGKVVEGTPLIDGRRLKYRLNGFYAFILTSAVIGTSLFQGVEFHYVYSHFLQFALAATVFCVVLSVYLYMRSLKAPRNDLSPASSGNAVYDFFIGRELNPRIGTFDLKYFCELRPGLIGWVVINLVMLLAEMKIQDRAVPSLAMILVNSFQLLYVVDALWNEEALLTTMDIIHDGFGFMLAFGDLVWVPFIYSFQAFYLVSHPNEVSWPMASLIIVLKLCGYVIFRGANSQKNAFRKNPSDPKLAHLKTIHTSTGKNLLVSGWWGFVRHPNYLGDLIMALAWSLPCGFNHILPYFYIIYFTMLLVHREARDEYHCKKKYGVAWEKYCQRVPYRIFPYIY
UniProt Q7Z4S6, sequence (Q7Z4S6 whole entry, looked up): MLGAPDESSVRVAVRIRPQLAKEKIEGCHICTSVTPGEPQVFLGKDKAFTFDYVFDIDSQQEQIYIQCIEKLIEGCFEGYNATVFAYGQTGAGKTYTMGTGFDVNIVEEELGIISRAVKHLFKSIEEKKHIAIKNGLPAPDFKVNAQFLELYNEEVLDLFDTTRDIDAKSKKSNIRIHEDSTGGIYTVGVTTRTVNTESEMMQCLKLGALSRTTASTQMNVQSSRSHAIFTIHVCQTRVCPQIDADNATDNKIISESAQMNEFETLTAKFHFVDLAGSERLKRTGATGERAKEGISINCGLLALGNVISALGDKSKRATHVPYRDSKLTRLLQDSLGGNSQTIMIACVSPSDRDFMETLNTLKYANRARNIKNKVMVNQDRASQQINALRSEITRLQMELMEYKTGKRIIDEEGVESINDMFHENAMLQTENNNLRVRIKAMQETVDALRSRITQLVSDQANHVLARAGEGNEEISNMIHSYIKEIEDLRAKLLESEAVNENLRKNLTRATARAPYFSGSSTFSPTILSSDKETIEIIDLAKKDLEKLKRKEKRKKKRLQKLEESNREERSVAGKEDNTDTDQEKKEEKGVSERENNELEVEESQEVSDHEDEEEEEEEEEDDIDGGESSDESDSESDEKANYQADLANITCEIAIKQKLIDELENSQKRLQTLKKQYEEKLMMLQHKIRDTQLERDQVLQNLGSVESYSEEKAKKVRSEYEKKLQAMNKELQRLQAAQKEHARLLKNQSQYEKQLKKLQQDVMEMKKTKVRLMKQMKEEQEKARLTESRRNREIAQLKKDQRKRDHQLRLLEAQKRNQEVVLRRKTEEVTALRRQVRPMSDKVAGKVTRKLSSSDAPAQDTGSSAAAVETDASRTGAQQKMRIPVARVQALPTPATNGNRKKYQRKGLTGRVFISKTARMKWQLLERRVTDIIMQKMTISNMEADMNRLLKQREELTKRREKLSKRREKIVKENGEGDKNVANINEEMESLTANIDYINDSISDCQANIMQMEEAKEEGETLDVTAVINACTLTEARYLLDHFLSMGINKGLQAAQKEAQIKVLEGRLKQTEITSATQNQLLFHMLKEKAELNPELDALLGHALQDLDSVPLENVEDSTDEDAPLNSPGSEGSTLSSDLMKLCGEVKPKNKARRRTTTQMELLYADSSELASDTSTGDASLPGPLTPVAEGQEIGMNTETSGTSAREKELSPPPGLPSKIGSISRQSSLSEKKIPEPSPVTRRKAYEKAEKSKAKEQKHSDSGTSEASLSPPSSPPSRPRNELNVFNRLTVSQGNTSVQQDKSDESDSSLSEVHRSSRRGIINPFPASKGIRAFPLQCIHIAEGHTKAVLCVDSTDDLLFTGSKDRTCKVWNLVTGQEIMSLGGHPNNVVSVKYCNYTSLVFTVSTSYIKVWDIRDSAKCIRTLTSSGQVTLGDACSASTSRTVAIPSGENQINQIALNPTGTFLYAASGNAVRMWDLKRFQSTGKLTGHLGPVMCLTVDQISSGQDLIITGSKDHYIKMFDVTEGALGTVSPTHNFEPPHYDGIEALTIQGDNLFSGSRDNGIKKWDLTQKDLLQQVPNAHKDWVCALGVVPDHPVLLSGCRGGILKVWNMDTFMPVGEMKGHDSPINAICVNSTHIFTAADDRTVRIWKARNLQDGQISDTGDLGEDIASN
UniProt P43362, sequence (P43362 whole entry, looked up): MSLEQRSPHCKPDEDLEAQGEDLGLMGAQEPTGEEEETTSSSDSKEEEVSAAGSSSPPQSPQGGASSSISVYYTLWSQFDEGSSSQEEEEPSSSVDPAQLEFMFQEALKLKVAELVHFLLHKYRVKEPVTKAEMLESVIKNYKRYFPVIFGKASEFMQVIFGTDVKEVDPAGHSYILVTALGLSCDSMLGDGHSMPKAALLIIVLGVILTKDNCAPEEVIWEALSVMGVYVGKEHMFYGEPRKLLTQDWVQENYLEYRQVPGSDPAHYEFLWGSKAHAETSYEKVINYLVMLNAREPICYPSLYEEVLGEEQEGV

log2 fold change, inactive:
LIMA1 isoform 4 (UniProt Q9UHB6) 0.061
MAGEC2 (UniProt Q9UBF1) 0.035
MAP2K3 isoform 3 (UniProt P46734) -0.031
MAGEA9 (UniProt P43362) -0.031
ILVBL (UniProt A1L0T0) 0.037
MDN1 (UniProt Q9NU22) 0.02
KIF21A isoform 4 (UniProt Q7Z4S6) -0.045
LNPK (UniProt Q9C0E8) -0.042
LRBA (UniProt P50851) 0.01
LEMD3 (UniProt Q9Y2U8) 0.056
LAMP2 (UniProt P13473) 0.05
KLHDC4 (UniProt Q8TBB5) 0.096
LBR (UniProt Q14739) 0.063
KHDC4 (UniProt Q7Z7F0) 0.113
MAP4K4 isoform 3 (UniProt O95819) -0.007
LEMD2 (UniProt Q8NC56) -0.001
